Inconclusive results are not listed. Active and inactive are the calls of the source. How the source made its calls: active means hit-call score of the fitted dose curve at least 0.9, where 1 is the maximum; inconclusive means response in the unintended direction; inactive means score below 0.9.
target: rat SKCa (Non-Selective), Kcnn1 (gene 54261) (UniProt P70606); experiment: ERF_FR_IC_rKCNN1: Eurofins (ERF) Potassium Ion Channel [125I] Apamin Binding LeadHunter Assay for rat SKCa (Non-Selective)
Sequence (P70606 whole entry, looked up): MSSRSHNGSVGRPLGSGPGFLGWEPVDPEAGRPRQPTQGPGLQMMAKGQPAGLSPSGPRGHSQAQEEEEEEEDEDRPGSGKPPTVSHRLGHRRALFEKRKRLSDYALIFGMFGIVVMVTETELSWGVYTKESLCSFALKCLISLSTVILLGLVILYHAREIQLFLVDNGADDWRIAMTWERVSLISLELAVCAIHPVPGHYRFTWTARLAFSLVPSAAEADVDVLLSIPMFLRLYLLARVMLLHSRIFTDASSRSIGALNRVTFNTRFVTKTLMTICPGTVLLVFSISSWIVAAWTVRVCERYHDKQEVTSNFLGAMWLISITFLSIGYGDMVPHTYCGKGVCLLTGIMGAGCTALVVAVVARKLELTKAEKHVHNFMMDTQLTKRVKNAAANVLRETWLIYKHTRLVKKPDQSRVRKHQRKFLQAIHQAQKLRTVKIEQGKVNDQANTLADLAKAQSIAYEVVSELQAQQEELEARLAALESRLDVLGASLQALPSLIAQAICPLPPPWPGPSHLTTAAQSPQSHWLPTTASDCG
Procedure: ERF_FR_IC_rKCNN1 is a biochemical, single-readout assay that uses extracted gene-proteins in a cell-free assay. Measurements were taken 1 hour after chemical dosing in a 96-well plate. See SKCa (Non-Selective) Rat Potassium Ion Channel [125I] Apamin Binding Assay, Cerep.ERF_FR_IC_rKCNN1 is an assay component calculated from the ERF_FR_IC_rKCNN1 assay. It is designed to measure radioligand binding using a type of binding reporter as detected by scintillation counting with radiometry technology.Data from the assay component ERF_FR_IC_rKCNN1 was analyzed at the assay endpoint, ERF_FR_IC_rKCNN1, in the positive analysis fitting direction relative to DMSO as the negative control and baseline of activity. Using a type of binding reporter, loss-of-signal activity can be used to understand changes in binding as they relate to gene Kcnn1. To generalize the intended target to other relatable targets, this assay endpoint is annotated to the ion channel intended target family, where the subfamily is voltage gated (Potassium).
This assay measures binding of [125I]apamin to small conductance calcium-activated potassium channel sites [SKCa]. […] Membranes are filtered and washed 3 times and the filters are counted to determine [125I]apamin specifically bound. […]

Q: With CCCCC[C@H](O)CC(=O)CCc1ccc(O)c(OC)c1 as the compound, how does the outcome read?
A: The outcome was “inactive”.

Source: PubChem BioAssay AID2284174 (EPA ToxCast)
